Reference: PubChem BioAssay AID1777 (Sanford-Burnham Center for Chemical Genomics, 2009)
The campaign covered roughly 280,000 compounds. About 50 (0.02%) were called active. Cut-off read from the data, not from the text of the source: active = activation above about 50% (passing the limit was not always enough); inactive = the rest. For the sample, actives were picked, then their nearest neighbours and some compounds at random. Results with a measured potency or affinity are listed apart.

The compounds below were run against Kappa-type opioid receptor (Homo sapiens) (UniProt P41145) (assay: KOR agonists, beta-arrestin recruitment, primary screen, cell-based, luminescence, uHTS (AID 1777)). Settings: at 10 µM, hits give high values.
Sequence of Kappa-type opioid receptor (Homo sapiens) (P41145 whole entry, looked up): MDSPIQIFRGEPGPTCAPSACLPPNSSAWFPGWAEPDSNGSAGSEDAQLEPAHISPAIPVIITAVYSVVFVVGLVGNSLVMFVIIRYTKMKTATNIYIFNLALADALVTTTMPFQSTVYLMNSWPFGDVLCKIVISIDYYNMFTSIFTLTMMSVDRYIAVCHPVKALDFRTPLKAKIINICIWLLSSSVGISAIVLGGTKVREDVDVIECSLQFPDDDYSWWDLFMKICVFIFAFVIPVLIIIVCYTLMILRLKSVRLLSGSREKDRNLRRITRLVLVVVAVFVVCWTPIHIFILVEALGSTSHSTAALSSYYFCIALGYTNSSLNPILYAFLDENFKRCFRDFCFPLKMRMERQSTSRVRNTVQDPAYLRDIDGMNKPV
For COc1ccccc1CN(Cc1cc2cc(C)ccc2[nH]c1=O)Cc1nnnn1Cc1ccco1, the activation was -3.4% (inactive).
With O=C(c1cnccn1)N(Cc1cccs1)C1(C(=O)NC2CCCC2)CCCCC1 the activation was 30.1% (inactive).
CC1=CC(C)(C)N(C)C(=O)N1c1ccc(Cl)cc1 was tested, and the activation was 7.6% (inactive).
C=CCSc1nc(C)c(CCC(C)C)c(=O)[nH]1 was tested, and the activation was -2.2% (inactive).
CCCn1c(-c2cccs2)nc2nc3ccccc3nc21 was tested, and the activation was 13.8% (inactive).
With O=C(Cc1ccc([N+](=O)[O-])cc1)N/N=C/c1ccccc1F the activation was -4.4% (inactive).
In the case of Cn1cccc1/C=N/N1CCN(Cc2cccc3ccccc23)CC1, the activation is reported as 3% (inactive).
For O=C(Nc1nc(-c2ccccc2)cs1)c1ccccc1NS(=O)(=O)c1ccc(F)cc1, the activation was 111% (active).
In the case of O=C(CSc1nnc(-c2ccccn2)n1Cc1ccco1)c1ccc(Cl)cc1, the activation is reported as 81.9% (inactive).
With CCCn1c(C(CO)Nc2nc(-c3cccc(Br)c3)cs2)nc2ccccc21 (stereo not given) the activation was 2.4% (inactive).
For COc1ccc(C)cc1NC(=O)CSc1nnc(-c2ccccn2)n1Cc1ccco1, the activation was 1.2% (inactive).
O=C(NCc1ccccc1)c1ccc(N2C(=O)C3CCCCC3C2=O)cc1 (stereo not given) was tested, and the activation was -2.4% (inactive).
With O=C(c1ccc(=O)[nH]c1)N(Cc1ccco1)C1(C(=O)NC2CCCCC2)CCCCC1 the activation was -2.7% (inactive).
With CCC(C)(C(=O)NC1CCCC1)N(Cc1cccs1)C(C)=O (stereo not given) the activation was -2.2% (inactive).
With COc1ccc2nc(NC(=O)CCNS(=O)(=O)c3ccc4c(c3)oc(=O)n4C)sc2c1 the activation was -3.3% (inactive).
For Cc1cccc(-n2ccnc2CN2CCN(C(C)C)C(CCO)C2)c1 (stereo not given), the activation was 8% (inactive).
In the case of Cc1oc(-c2ccccc2F)nc1CS(=O)CC(=O)NC1CC1 (stereo not given), the activation is reported as 0.9% (inactive).
COc1ccc2cc(CN(CC3COCCO3)S(=O)(=O)c3c(C)cc(C)cc3C)c(=O)[nH]c2c1 (stereo not given) was tested, and the activation was -0.5% (inactive).
In the case of Cc1ccc(O)c(C(=O)c2cnn(C(=O)COc3ccc(Cl)cc3)c2)c1, the activation is reported as 0.1% (inactive).
In the case of CN(C)/C=C/C(=O)c1ccc(S(=O)(=O)c2ccccc2)cc1, the activation is reported as -5% (inactive).
With Clc1cccc(CSc2nnc(-c3cccnc3)n2Cc2ccco2)c1 the activation was -4.9% (inactive).
For CC(=O)N(Cc1ccco1)C1(C(=O)NC2CCCC2)CCCCC1, the activation was -1% (inactive).
For O=C(CSc1nnc(-c2ccccn2)n1Cc1ccco1)c1ccccc1, the activation was 15.7% (inactive).
In the case of O=C(c1ccccc1Cl)N(Cc1ccc(Br)cc1)N1C(=O)CCCC1=O, the activation is reported as -1% (inactive).
With OCCCCNCc1ccc(OCc2ccc(Cl)cc2Cl)cc1 the activation was 3.1% (inactive).
For COc1ccc(N=C2SCC(=O)N2CCc2ccc(OC)c(OC)c2)cc1, the activation was 23.1% (inactive).
With CC(=O)Nc1ccc(NC(=O)c2ccc(COc3ccc4c(C)cc(=O)oc4c3)cc2)cc1 the activation was 0.2% (inactive).
C=C(C)CSc1nnc2n(Cc3ccccc3)c(=O)c3c4c(sc3n12)CCC4 was tested, and the activation was -1.4% (inactive).
With CCC(C)(C(=O)NC1CCCC1)N(Cc1cccs1)C(=O)Cc1cccs1 (stereo not given) the activation was -0.9% (inactive).
Cc1cc(C)c2cc(CN(Cc3ccc4c(c3)OCO4)Cc3nnnn3Cc3ccco3)c(=O)[nH]c2c1 was tested, and the activation was 83.5% (active).
For CCOc1ccc(N2C(=O)Nc3ccc(Br)cc3C2(O)C(=O)NCCN(C)C)cc1 (stereo not given), the activation was -0.1% (inactive).
In the case of CCOC(=O)Cn1cnc2c(nnn2-c2ccccc2)c1=O, the activation is reported as -1% (inactive).
CN(c1ccccc1C(=O)Nc1ccc(CC#N)cc1)S(=O)(=O)c1ccccc1 was tested, and the activation was 2.4% (inactive).
For C(=C\c1ccccc1)/CSc1nnc(-c2ccccc2)n1Cc1ccco1, the activation was 3.8% (inactive).
CCOc1ccc(-n2nnc3c(=O)n(CC(=O)c4ccccc4)cnc32)cc1 was tested, and the activation was 52.9% (active).
With CC1CCCN(C(=S)Nc2ccc(S(=O)(=O)N3CCCCC3)cc2)C1 (stereo not given) the activation was -0.4% (inactive).
For CCn1c(=O)c(-c2cc(=O)[nH][nH]2)c(O)c2ccccc21, the activation was 2.3% (inactive).
For CCCCCCCCCCCCOC1OC(CO)C(O)C(O)C1NC(C)=O (stereo not given), the activation was -0.9% (inactive).
For CCn1c(=O)c(C2=NS(=O)(=O)c3ccccc3N2)c(O)c2ccccc21, the activation was 54.2% (active).
For O=C(CN1C(=O)COc2ccccc21)N(Cc1ccc2c(c1)OCO2)CC1CCCO1 (stereo not given), the activation was 72.1% (inactive).
CN(C)/C=C/C(=O)c1cccc(C(F)(F)F)c1 was tested, and the activation was 2.5% (inactive).
O=C(c1ccc2c3n(nc2c1)-c1ccccc1CO3)N1CCOCC1 was tested, and the activation was 0.7% (inactive).
In the case of COc1cccc(CN2CC(C(=O)N(C)Cc3nc(C)cs3)CCC2=O)c1 (stereo not given), the activation is reported as -2.2% (inactive).
Cc1ccc2[nH]c(=O)c(CN(C)C(=O)c3ccccn3)cc2c1 was tested, and the activation was -3.6% (inactive).
With Cc1ccc(S(=O)(=O)N2CCN(CC(=O)N/N=C/C=C/c3ccccc3)CC2)cc1 the activation was 0.3% (inactive).
With Cc1nc(C)c(NC(=O)OC(C)C)cc1NC(=O)OC(C)C the activation was -4.7% (inactive).
For CNC(=O)/C(C#N)=C/c1ccc(-c2nc3ccccc3s2)o1, the activation was 169% (active).
Cc1ccc(S(=O)(=O)Nc2ccccc2C(=O)Nc2nc(-c3ccc(F)cc3)cs2)cc1 was tested, and the activation was 13% (inactive).
For CN(C)CC(C)(C)CNC(=O)C1CCN(CCCc2ccccc2)CC1, the activation was -5.3% (inactive).
CCc1ccccc1NC(=O)c1cccc(N2C(=O)C3C4CCC(C4)C3C2=O)c1 (stereo not given) was tested, and the activation was 3.3% (inactive).
Cc1ccc2cc(CN(Cc3ccc4c(c3)OCO4)Cc3nnnn3Cc3ccco3)c(=O)[nH]c2c1 was tested, and the activation was 26.7% (inactive).
With Cc1c(Cl)cccc1N1C(=O)C2ON(c3ccccc3)C(c3cccnc3)C2C1=O (stereo not given) the activation was 0.9% (inactive).
O=C(Cc1ccccc1)c1c[nH]c(C(=O)NCCCn2ccnc2)c1 was tested, and the activation was 1.2% (inactive).
In the case of Cc1cc(C)n(CCNC(=O)c2cc(COc3ccc4ncccc4c3)on2)n1, the activation is reported as 0.2% (inactive).
Cc1cccc(C)c1NC(=O)C1(N(Cc2ccco2)C(=O)Cn2nnnc2N)CCCCC1 was tested, and the activation was -0.3% (inactive).
In the case of CS(=O)(=O)c1ccc(NCC2CCCO2)c([N+](=O)[O-])c1 (stereo not given), the activation is reported as -3.6% (inactive).
With CC(=O)Nc1ccc(N/C=C/C(=O)c2ccccc2)cc1 the activation was -0.7% (inactive).
In the case of CCCCN(Cc1cc2cc(OC)ccc2[nH]c1=O)C(=O)c1ccccn1, the activation is reported as 40.3% (inactive).
With CCOc1ccc(-n2c(=O)c3sccc3n(CC(=O)NCC3CCCO3)c2=O)cc1 (stereo not given) the activation was -4.3% (inactive).
In the case of CCCCN(C(=O)c1cc(CC)c(C)s1)c1c(N)n(CC(C)C)c(=O)[nH]c1=O, the activation is reported as -0.3% (inactive).
For CCOC(=O)N1CCC(N(CCOC)C(=O)Nc2ccc(Cl)c(Cl)c2)CC1, the activation was -4.1% (inactive).
In the case of CCOc1ccccc1NC(=O)CN(C)S(=O)(=O)c1ccc2[nH]c(=O)oc2c1, the activation is reported as -1.5% (inactive).
COC(=O)CN1C(=O)[C@H]2[C@@H](c3ccc(C)o3)N3C(=O)CN(CCO)C(=O)[C@@]3(Cc3ccccc3)[C@H]2C1=O was tested, and the activation was 5.5% (inactive).
For COc1ccc(CN(CC2CCCO2)C(=O)CN2C(=O)C(C)Oc3ccc(C)cc32)cc1OC (stereo not given), the activation was 50.9% (inactive).
For O=c1cc(N2CCN(c3ccccc3)CC2)[nH]c(=O)n1Cc1ccc(F)cc1, the activation was -5.2% (inactive).
In the case of CC(Sc1nnc(COc2ccccc2)n1Cc1ccccc1)C(=O)O (stereo not given), the activation is reported as 1.6% (inactive).
In the case of CCOc1nc(NC2CCCC2)nc(N2CCC(C)CC2)n1, the activation is reported as -3.8% (inactive).
For Cn1c(=O)c2c(nc(Oc3ccc4c(c3)OCO4)n2Cc2ccc(F)cc2)n(C)c1=O, the activation was 67.5% (active).
In the case of Cc1cc(N/C(=N/S(=O)(=O)c2cc(F)ccc2F)c2ccccc2)n(-c2ccccc2)n1, the activation is reported as -1.3% (inactive).
In the case of CC(=O)N1CCC(C(=O)NC2CC(C)(C)Cc3c2cnn3-c2ccc(F)cc2)CC1 (stereo not given), the activation is reported as -2.2% (inactive).
With CCC(=O)Nc1c2c(nn1-c1cccc(Cl)c1)CS(=O)(=O)C2 the activation was -8.6% (inactive).
For NC1=NC(c2cn[nH]c2-c2ccc(F)cc2)n2c(nc3ccccc32)N1 (stereo not given), the activation was 0.5% (inactive).
For O=C(c1ccc([N+](=O)[O-])cc1)N(Cc1ccc(Cl)cc1Cl)N1C(=O)CCCC1=O, the activation was -0.8% (inactive).
COc1cc(OC)cc(C(=O)NCC(=O)N2CCCCC2)c1 was tested, and the activation was -0.7% (inactive).
In the case of CCC(C)(C(=O)NC1CCCCC1)N(Cc1cccs1)C(=O)Cc1cccs1 (stereo not given), the activation is reported as 3.8% (inactive).
For Cn1c(=O)c2c([nH]c(OCc3ccc(Cl)cc3Cl)[n+]2Cc2ccc(F)cc2)n(C)c1=O, the activation was 6.8% (inactive).
For Cc1cccc(C)c1NC(=O)C1(N(C(=O)c2ccccn2)c2ccc(O)cc2)CCCCC1, the activation was -0.3% (inactive).
For N#C/C(=C\c1ccc(-c2nc3ccccc3s2)o1)C(N)=O, the activation was 0.2% (inactive).
In the case of Clc1ccccc1CSc1nnc(-c2ccccn2)n1Cc1ccco1, the activation is reported as 31.6% (inactive).
In the case of Cc1ccccc1NC(=S)N(Cc1cccs1)C1CCCC1, the activation is reported as 4.8% (inactive).
O=C(NCC1CCCO1)C1CCCN(S(=O)(=O)c2ccc(Br)cc2)C1 (stereo not given) was tested, and the activation was 0.4% (inactive).
For CC(C)OCCCNC(=O)C(Cc1ccccc1)NS(=O)(=O)c1ccc2c(c1)CCC(=O)N2 (stereo not given), the activation was 0.5% (inactive).
In the case of O=C(CSc1nc2ccc([N+](=O)[O-])cc2s1)c1ccc2ccccc2c1, the activation is reported as 57.8% (active).
With Cc1cc(C(=O)CSc2nncn2C)c(C)n1-c1ccccc1 the activation was -2.9% (inactive).
With CCCN(Cc1cc2ccc(C)cc2[nH]c1=O)C(=O)c1ccccn1 the activation was 46.4% (inactive).
C=CCn1c(-c2cccs2)nc2nc3ccccc3nc21 was tested, and the activation was -4.6% (inactive).
COc1ccc(N2CCN(S(=O)(=O)CCNC(=O)COc3ccccc3OC)CC2)cc1 was tested, and the activation was -4.1% (inactive).
For CC(=O)N1CCN(c2ccc(NC(=O)c3cc(Cl)ccc3Cl)cc2)CC1, the activation was -3.7% (inactive).
For CN(C)S(=O)(=O)c1ccc(NC(=O)N2CCN(c3ccccc3)CC2)cc1, the activation was 22.3% (inactive).
With O=C(CCCCCBr)N1CCC(CC2CC(c3ccc(Cl)cc3)=NO2)(C(=O)NCC2CCCCC2)CC1 (stereo not given) the activation was -0.1% (inactive).
